Data as given in PubChem BioAssay AID588334 (Broad Institute, 2011).
In all, about 300,000 compounds went through this assay and about 2,300 (0.77%) were called active. The entries come from a sample that favours actives as a whole. Values without a mark were called inactive.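 Rule for the calls: active = mean activation of at least 80% with every replicate also reaching 80%; inconclusive = mean reaches 80% but some replicate falls short; inactive = the rest.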

experiment: MITF-driven TRPM1 luciferase induction in melanoma cells – cell-based, SK-MEL-5, single point, primary screen (AID 588334); conditions: SK-MEL-5 TRPM1-promoter luciferase, 24 h; at 12.5 µM; stronger effect = higher value; % of positive control, neutral wells = 0;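 note: 0% = neutral control wells and 100% = parthenolide positive control wells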

SMILES | activation
COc1ccc(N2CCN(Cc3nnc(-c4ccccc4)o3)CC2)cc1 | -2.12%
COc1cc(NC(=O)COC(=O)c2cc(S(=O)(=O)N3CCOCC3)ccc2F)cc(OC)c1 | 1.31%
CCOc1ccc(/C=C(/C#N)c2nnc(N3CCOCC3)n2-c2ccccc2)cc1OC | -2.3%
COc1cccc(C=CC(=O)C=CC=Cc2ccccc2)c1 | -4.72%
COc1ccc(N=Nc2ccc(O)c(P(=O)(c3ccccc3)c3ccccc3)c2)cc1 | 5.85%
Cc1ccc2cc(/C=N/NC(=O)[C@@H]3CCCN3)c(Cl)nc2c1 | 19.1%
O=C(Nc1ccc(Cl)cn1)c1ccc2c(c1)OCCO2 | 5.88%
CN(C(=O)c1cccc(NC(=O)Cc2cccc(NC(=O)C3CCCN(C(=O)C4CC4)C3)c2)c1)C1CCC1 (centres undefined) | -0.0755%
CC1CCc2c(sc3nc4n(c(=O)c23)CCS4)C1 (centres undefined) | 73.6%
Cn1c(-c2ccc(F)cc2)cc2onc(-c3ccccc3Cl)c2c1=O | 76.3%
CC(C)Cc1cc(C(=O)Nc2cc(Br)ccc2O)no1 | 42.2%
Cc1ccc(NC(=O)Nc2ccc3oc(C)nc3c2)cc1 | 92.6% (active)
O=C(Cc1ccc(Cl)cc1)NCc1nc(-c2ccccc2)no1 | 14.2%
CCCN1CCN(C(=O)Cn2ncc3ccccc32)CC1 | -0.935%
COc1cc(C(=O)CCc2ccc3c(c2)OCO3)cc(OC)c1OC | -4.27%
C/C(=N\Nc1ccccc1)c1cccs1 | -5.68%
COCCOC(=O)c1[nH]c2c(c1C)C(=O)CC(c1ccc(OC)cc1)C2 (centres undefined) | 8.85%
COc1ccc(/C=C2/CCCc3ccccc3C2=O)cc1 | 39.3%
COc1ccc(S(=O)(=O)N(C)C)cc1NC(=O)CSc1ncccn1 | 0.656%
C=CCn1c(=O)n(C)c2c(=O)n(C)c(=O)n(C)c21 | -2.68%
CCCCNC(=O)C(C)N(CCN(C)C)C(=O)CCCCCN1C(=O)NC(c2ccc(Cl)cc2)C(C(=O)OCc2ccccc2)=C1C (centres undefined) | -93.7%
Cc1occc1C(=O)Nc1nnc(-c2ccncc2)s1 | 23%
Cc1nc2ccc(NC(=O)C(F)(F)F)cc2o1 | -1.51%
COc1ccc(-c2cc3ncccc3cn2)cc1 | 72%

SMILES | activation
C/C(=N\Nc1ccc(Cl)nn1)c1ccccc1O | -45.2%
N#CC(=C1CCCC1)c1nc(-c2ccc(Cl)cc2)cs1 | 91.3% (active)
FC(F)(F)c1ccc(-c2cccc3c2C2CC3CCN2Cc2ccccc2)cc1 (centres undefined) | -0.65%
Cc1ccc(C(=O)NCCNS(=O)(=O)c2ccccc2)cc1 | 0.954%
CN(C)C(CNC(=O)c1cc2ccccc2o1)c1ccccc1 (centres undefined) | 1.76%
COc1ccc(CC(=O)NC(C)c2ccc(Cl)c(Cl)c2)cc1S(=O)(=O)N1CCOCC1 (centres undefined) | 6.68%
O=C(c1cccc(S(=O)(=O)N2CCCCCC2)c1)N1CCN(Cc2ccccc2)CC1 | 4.94%
Cc1ccc(C(=O)Nc2nnc(-c3cccs3)s2)cc1C | 87.8% (active)
Cc1ccc(-c2noc(C3CCCN(C(=O)c4cccc(Cl)c4)C3)n2)o1 (centres undefined) | 102% (active)
CN[C@H](C(=O)NC[C@H]1O[C@@H](n2cnc3c(N)ncnc32)[C@H](O)[C@@H]1O)[C@@H](C)OCc1ccccc1 | 17%
CC[C@@H](C)[C@@H]1CN([C@@H](C)CN2CCC[C@H]2CN2C(N)=NC[C@H]2C(C)C)C(=N)N1CCc1ccc(Cl)c(Cl)c1 | 5.32%
Cc1cc(C(=O)N/N=C/c2ccccc2[N+](=O)[O-])c(C)o1 | 84.3% (active)
O=C(NCCC(=O)N1O[C@@H]2C=C[C@H]1C2)OCC1c2ccccc2-c2ccccc21 | 12.3%
CCOC(=O)c1ccccc1OC(=O)Oc1ccccc1C(=O)OCC | -22.1%
Cc1nc2cc(NC(=O)NCc3ccccc3)ccc2o1 | 14.2%
COc1ccc(-c2nnc3ccc(SCc4ccccc4)nn23)cc1 | -5.03%
NC(=O)c1ncn([C@@H]2O[C@H](CNCc3cnc(N4CCOCC4)s3)[C@@H](O)[C@H]2O)n1 | -0.075%
CC(=O)NS(=O)(=O)c1ccc(NC(=O)C2C3C=CC(C3)C2C(=O)O)cc1 (centres undefined) | -12.7%
O=C(NNc1ncnc2c1cnn2-c1ccccc1)c1ccco1 | 2.51%
C[C@]12c3[nH]c4ccc(Cl)cc4c3CCN1C(=O)[C@@H](CC(=O)NCCCn1ccnc1)C[C@@H]2C(=O)N1CCOCC1 | 13.5%
COc1cc(OC)cc(-c2c(C#Cc3ccsc3)c3cc(-c4ccc(SC)cc4)ccc3n2C)c1 | 6.54%
CCC(C)C1(C2CCCC2)NC(=O)NC1=O (centres undefined) | -0.575%
COCCNC(=O)Cn1cc(C(=O)c2cccs2)c2ccccc21 | 7.95%
C/C(CC(=O)Nc1cccc(F)c1)=N\NC(=O)C(=O)NC1CCCCC1 | -5.94%

SMILES | activation
COc1cc(C2CC(=O)Oc3cc(OC)c(OC)c(OC)c32)cc(OC)c1OC (centres undefined) | 1.92%
COc1ccc2nc(N3CCN(C(=O)c4ccc([N+](=O)[O-])o4)CC3)sc2c1 | -66.4%
CCCOC(=O)c1[nH]c2c(c1C)C(=O)CC(c1cccs1)C2 (centres undefined) | -44.3%
Nc1c(C(=O)Nc2ccc3c(c2)OCCO3)nnn1Cc1ccccc1 | 81.1% (active)
CSCCC(NC(=O)COc1ccccc1)C(=O)N1CCN(c2cccc(C(F)(F)F)c2)CC1 (centres undefined) | 8.6%
Cc1cc(OCCCC(=O)Nc2cc(S(=O)(=O)N3CCOCC3)ccc2N2CCOCC2)ccc1Cl | 2.58%
COc1cccc2[nH]c(C(=O)NCCc3ccccc3)cc12 | 110% (active)
CC(C)(C)c1ccc(/C=C/C(=O)NCCCn2ccnc2)cc1 | -9.17%
CCNC(=O)N(CC)C[C@H]1N[C@@](CC)(C(=O)OC)[C@H]2C(=O)N(Cc3ccccc3)C(=O)[C@@H]12 | 0.033%
O=C(CSc1ccc(-c2ccco2)nn1)Nc1cccc(F)c1 | 13.2%
Cc1cc(/C=C2\SC(=O)N(C)C2=O)c(C)n1-c1cccc(C(=O)O)c1 | 3.12%
Cc1ccc(S(=O)(=O)N2CCN(C(=O)CN3C(=O)NC(C)(c4ccc(Cl)cc4)C3=O)CC2)c(C)c1 (centres undefined) | 3.72%
Brc1ccccc1/C=N/Nc1nc2ccccc2o1 | 81.1% (active)
O=C(NCc1ccccc1)c1cccc(NC(=O)C2CCCCC2)c1 | -5.07%
COc1ccccc1N(CC(=O)Nc1ccc(C)cc1Cl)S(=O)(=O)c1cccs1 | -4.34%
CCOC(=O)c1ccc(NC(=O)CNC(=O)c2ccco2)cc1 | 7.02%
COc1cccc(NCCC(=O)c2cccc([N+](=O)[O-])c2)c1 | 85.6% (active)
N#CC(=C1SC=CS1)c1nc(-c2ccccc2)cs1 | 47.6%
Cc1cccc(OC(=O)c2sc3ncn(C)c(=O)c3c2C)c1 | 93.6% (active)
CC(C)(C)OC(=O)N1CCC(C(=O)Nc2cccc(C(=O)NCCc3ccccc3)c2)CC1 | 0.242%
COc1ccc(-c2nc3cc(C)ccn3c2NC2CCCCC2)cc1SC1CCCCC1 | 7.59%
Cc1ccc(NC(=S)Nc2ncccc2C)c(C)c1 | 92.2% (active)
CCc1ccccc1OCC(=O)Nc1ccc2c(c1)OCCO2 | 89.7% (active)
CCCCN1CC(COc2ccccc2)Oc2cccc(F)c2S1(=O)=O (centres undefined) | -2.06%

SMILES | activation
Fc1ccc2cnc(-c3ccccc3)cc2c1 | 63.9%
CCN(CC)CCCC(C)n1c2nc(=O)[nH]c(=O)c-2nc2cc(Cl)ccc21 (centres undefined) | -84%
Cc1ccc(C(=O)c2c(NC(=O)c3ccccc3)sc(C)c2C)cc1 | 24.2%
O=C1C=C(NS(=O)(=O)c2ccccc2)C(=O)c2ccccc21 | -65.5%
S=C(Nc1ccccc1)Nc1ccc2ccccc2c1 | 1.98%
CC(C#N)OC(=O)c1cccnc1SCC(=O)Nc1ccc2c(c1)OCO2 (centres undefined) | -11.6%
O=C(Nc1cccc(F)c1)NC1CCCCCCC1 | 119% (active)
CC(C)n1cnc2c(NCc3ccccc3)cc(OCC3CCN(C)CC3)cc21 | -31%
CC(C)c1ccc(NC(=O)Cn2ncc3ccccc32)cc1 | 93% (active)
CC(C)(C)C(=O)c1cnc(Nc2ccccc2)s1 | 124% (active)
CSCCC1NC(=O)N(CC(=O)Nc2cccc(S(=O)(=O)N3CCCCCC3)c2)C1=O (centres undefined) | 11.8%
CCN1CCC(O)(/C=C/c2ccc(C)cc2)C(C(=O)/C=C/c2ccc(C)cc2)C1 (centres undefined) | -75.9%
CC/C(=C\c1ccc(Cl)cc1)c1ccncc1 | -3.21%
Nc1nnc(SCn2nnc3ccccc3c2=O)s1 | -7.75%
COC(=O)c1ccc(NCc2cc(O)ccc2O)cc1 | 3%
Cc1cc(OCc2cc(C(=O)NCc3cc(C(C)C)no3)no2)cc(C)c1Cl | 84.2% (active)
CCc1ccc(NC(=O)Cn2ncn3c(cc4ccccc43)c2=O)cc1 | -8.34%
COc1ccc(NC(=O)Nc2cccc3cccnc23)cc1 | 40.1%
COc1ccc([C@H]2CC(=O)C=C(/C=C/c3ccc(Cl)cc3)C2)cc1 | 55.4%
Cn1c(SCc2c(F)cccc2Cl)nnc1-c1cnccn1 | 90.4% (active)
CS(=O)(=O)N1CCc2cc(C(=O)Nc3ccccc3Br)ccc21 | 85.3% (active)
COc1cccc(NC(=O)c2ccccc2SC)c1 | 6.57%
